The source of these data is PubChem BioAssay (NCATS).

Records with an inconclusive call do not appear. Where a call stands in place of a potency, no number is given. The source made the active and inactive calls. The call rests on the fitted dose curve; in most records, active means well fitted curve in the direction sought with a large enough effect; inconclusive means small, poorly fitted or top-dose-only effect, or another doubt; inactive means no such curve, though single readings can be large; an effect the other way counts as inactive or inconclusive.

For test [1], the target named is Aldehyde dehydrogenase, mitochondrial (Homo sapiens) (UniProt P05091). Briefly: qHTS for Inhibitors of the Aldehyde Dehydrogenase Family (ALDH2) Primary screen (AID 2061308). Further: nearly all actives have a fitted effect of over 55% in size. Particulars: ALDH2 enzyme inhibition qHTS, 1536-well; series mostly up to 56 µM.
Test [2] deals with Retinaldehyde dehydrogenase 3 (Homo sapiens) (UniProt P47895). Briefly: qHTS for Inhibitors of the Aldehyde Dehydrogenase Family (ALDH1A3) Primary screen (AID 2061315). Particulars: ALDH inhibition qHTS; series mostly up to 56 µM.

`CC(C)(C)OC(=O)N[C@@H](Cc1ccc(O[S+](=O)([O-])c2cccc3cnccc23)cc1)C(=O)N1CCN(c2ccccc2)CC1`: the Potency entry in test [1] and in test [2] was “inactive” each time.

Regarding `CCN(CC)CCn1c(-c2ccccc2)nc2c(N3CCOCC3)nc(C)nc21`, the Potency entry in test [1] and in test [2] was “inactive” in each case.

On to `CC(C)(C)OC(=O)Cc1nnc(CNC(=O)c2ccccc2)s1`, for which the Potency result in test [1] and in test [2] was “inactive” in each case.

For the compound `OC[C@H]1O[C@@H](Oc2cccc3ccccc23)[C@H](O)[C@@H](O)[C@H]1O`, the Potency result in test [1] and in test [2] was “inactive” each time.

In the case of `Cc1cnc(-c2ccccc2CO)nc1NCc1ccc(-c2cccnc2)cc1`, the Potency entry in test [1] and in test [2] was “inactive” each time.

Consider `C[C@@H]1[C@H]2[C@H](O[C@@H]3O[C@H](CO)[C@@H](O)[C@H](O)[C@H]3O)OC=C(C(=O)O)[C@H]2C[C@@H]1O`, for which the Potency entry in test [1] and in test [2] was “inactive” each time.

As to `FC(F)(F)c1ccc(CNc2nc(-c3ccccc3C(F)(F)F)nc3ccccc23)cc1`, the Potency result in test [1] and in test [2] was “inactive” throughout.

Regarding `O=C(Nc1nnc(-c2ccco2)o1)c1ccncc1`, the Potency result in test [1] and in test [2] was “inactive” each time.

On to `COC(=O)[C@H](O)[C@H]1C(C)(C)[C@H](OC(C)=O)[C@@]2(O)C(=O)[C@]1(C)C1CC[C@]3(C)C(CC(=O)O[C@H]3c3ccoc3)[C@]13O[C@@H]32` (some centres not stated), for which the Potency result in test [1] and in test [2] was “inactive” throughout.

As for `Cc1cccc(-n2cnc3cc(C(=O)N4CCN(C)CC4)ccc32)c1`, the Potency result in test [1] and in test [2] was “inactive” in each case.

With `Cc1ccc(-c2ccc(=O)n(CC(=O)NCCc3ccc(O)cc3)n2)cc1`, the Potency entry in test [1] and in test [2] was “inactive” each time.

On to `CC1CN(c2cc3c(cc2F)c(=O)c(C(=O)O)cn3-c2ccc(F)cc2F)CCN1` (configuration not stated), for which the Potency entry in test [1] and in test [2] was “inactive” in each case.

In the case of `C=C1[C@H]2CC[C@H](C(=O)O)[C@@]23CC[C@H](C3)C1(C)C`, the Potency entry in test [1] and in test [2] was “inactive” throughout.

With `CC(C)Nc1cccc(S(=O)(=O)N2CCCN(S(=O)(=O)c3ccc4c(c3)OCCO4)CC2)c1`, the Potency result in test [1] and in test [2] was “inactive” each time.

On to `O=C1CCc2cc(S(=O)(=O)Nc3ccc4c(c3)CCC4)ccc2N1`, for which the Potency entry in test [1] and in test [2] was “inactive” throughout.

Take `CN(C)c1cccc(-c2cc(N3CCC(C(N)=O)CC3)ncn2)c1`: the Potency entry in test [1] and in test [2] was “inactive” in each case.

For `CCOc1cc(C)c(Cl)cc1S(=O)(=O)n1cnc2ccccc21`, the Potency entry in test [1] and in test [2] was “inactive” in each case.

In the case of `CCN(CC)CCCC(C)n1c(-c2ccccc2)nc2c(NC3CCCCC3)nc(C)nc21` (configuration not stated), the Potency result in test [1] and in test [2] was “inactive” throughout.

With `COc1ccc(-c2ccc3ncnc(NCc4ccc(C)o4)c3c2)cc1OC`, the Potency entry in test [1] and in test [2] was “inactive” each time.

Take `O=S(=O)(Nc1cccc2cccnc12)c1ccccc1`: the Potency result in test [1] and in test [2] was “inactive” each time.

For `Cc1cn([C@H]2C[C@H](N[S+](=O)([O-])Cc3ccc([N+](=O)[O-])cc3)[C@@H](CO)O2)c(=O)[nH]c1=O`, the Potency result in test [1] and in test [2] was “inactive” in each case.

As for `C=Cc1cc(F)c(S(=O)(=O)N2CCN(S(=O)(=O)c3ccc4c(c3)OCCO4)CC2)cc1F`, the Potency result in test [1] and in test [2] was “inactive” throughout.

As to `Cc1ccc(CN(C)c2ncnc3ccc(-c4ccc(C(=O)O)o4)cc23)o1`, the Potency result in test [1] and in test [2] was “inactive” each time.

As to `O=C1CCCC2=C1C(c1ncccc1Br)N=C(Nc1nc3ccccc3o1)N2` (configuration not stated), the Potency result in test [1] and in test [2] was “inactive” in each case.

For the compound `O=[S+]([O-])(Nc1nccs1)c1ccc(NCc2cccc(Cl)c2)cc1`, the Potency result in test [1] and in test [2] was “inactive” each time.

Take `Cc1nc(N2CCOCC2)c2nc(-c3ccccc3)n(CCN3CCOCC3)c2n1`: the Potency entry in test [1] and in test [2] was “inactive” each time.

Regarding `O=C(O)c1cccc(-c2cccc(-c3nn4c(=O)cc(N5CCNCC5)nc4s3)c2)c1`, the Potency entry in test [1] and in test [2] was “inactive” each time.

For the compound `O=C(Nc1nnc(-c2ccncc2)s1)Oc1ccc2ccccc2c1`, the Potency result in test [1] and in test [2] was “inactive” each time.

For `Nc1cccc([S+](=O)([O-])N2CCCN([S+](=O)([O-])c3cccc(N)c3)CC2)c1`, the Potency entry in test [1] and in test [2] was “inactive” each time.

Take `Cc1ccc(-n2cnc3cc(C(=O)N4CCCCC4)ccc32)cc1`: the Potency result in test [1] and in test [2] was “inactive” in each case.

Take `Cc1cnc(-c2ccccc2C(C)C)nc1NCC1CCN(C)CC1`: the Potency result in test [1] and in test [2] was “inactive” in each case.

Regarding `CC(C)c1ccccc1-c1nc(NCc2ccc(-c3cccnc3)cc2)c2ccccc2n1`, the Potency entry in test [1] and in test [2] was “inactive” in each case.

`Cc1cc(C)nc(NC(=S)N2CCN(c3nccs3)CC2)c1`: the Potency result in test [1] and in test [2] was “inactive” in each case.

Regarding `O=S(=O)(c1c(F)cccc1F)C1CCN(S(=O)(=O)c2ccc3c(c2)OCCO3)CC1`, the Potency result in test [1] and in test [2] was “inactive” each time.

In the case of `Cc1cc(N[S+](=O)([O-])c2ccc(NC(=O)Cc3cccc(Cl)c3Cl)cc2)no1`, the Potency entry in test [1] and in test [2] was “inactive” each time.

Regarding `COCCN(CCOC)c1nc(C)nc2c1nc(-c1ccccc1)n2CCN1CCOCC1`, the Potency result in test [1] and in test [2] was “inactive” throughout.

With `N#CN1CCC(NC(=O)c2ccc(C(F)(F)F)cc2)CC1`, the Potency result in test [1] and in test [2] was “inactive” each time.

For `CCn1cnc2c(NCc3cccnc3)nc(C#N)nc21`, the Potency entry in test [1] and in test [2] was “inactive” throughout.

With `COc1cccc(C2=Nn3c(nnc3-c3cc(OC)cc(OC)c3)SC2)c1`, the Potency entry in test [1] and in test [2] was “inactive” in each case.

`COc1cc(O)c(C(CC(=O)N2CCCC(C(=O)N3CCCCC3)C2)c2ccc3c(c2)OCO3)c(OC)c1` (configuration not stated): the Potency result in test [1] and in test [2] was “inactive” throughout.

As to `CC(C)(C)N[S+](=O)([O-])c1cccc(-c2nnc(SCc3ccc(C(=O)O)cc3)n2-c2ccc(F)cc2)c1`, the Potency entry in test [1] and in test [2] was “inactive” throughout.
